The record followed here is PubChem BioAssay AID2427 (National Center for Advancing Translational Sciences (NCATS), 2010).

Activity calls are given as the source filed them.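 The calls were made as follows: active = melting temperature shift above 3 C; inconclusive = shift above 1 C but not above 3 C; inactive = the rest.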

The target of the first test is 15-hydroxyprostaglandin dehydrogenase [NAD(+)] (Homo sapiens) (UniProt P15428). Briefly: Thermal Shift Assay for Inhibitors of HPGD (15-Hydroxyprostaglandin Dehydrogenase). The note with it: Recombinant HPGD thermal shift, SYPRO orange DSF, at 250 µM, stronger effect = higher value. On the procedure: Assay Overview: Human 15-Hydroxyprostaglandin dehydrogenase (HPGD) catalyzes the inactivation of prostaglandin E2, and plays a major role in cancer biology by antagonizing the oncogenic potential of cyclooxygenase type 2 (COX2). Studies to assess the stability of human 15-PGDH in presence of compounds was performed as described (Niesen et al., 2007) with variations. References 1. Myung SJ, Rerko RM, Yan M, Platzer P, Guda K, Dotson A, Lawrence E, Dannenberg AJ, Lovgren AK, Luo G, Pretlow TP, Newman RA, Willis J, Dawson D, Markowitz SD. 15-Hydroxyprostaglandin dehydrogenase is an in vivo suppressor of colon tumorigenesis. Proc Natl Acad Sci U S A. 2006 Aug 8;103(32):12098-102. 2. Yan M, Rerko RM, Platzer P, Dawson D, Willis J, Tong M, Lawrence E, Lutterbaugh J, Lu S, Willson JK, Luo G, Hensold J, Tai HH, Wilson K, Markowitz SD. 15-Hydroxyprostaglandin dehydrogenase, a COX-2 oncogene antagonist, is a TGF-beta-induced suppressor of human gastrointestinal cancers. Proc Natl Acad Sci U S A. 2004 Dec 14;101(50):17468-73. 3. Yang L, Amann JM, Kikuchi T, Porta R, Guix M, Gonzalez A, Park KH, Billheimer D, Arteaga CL, Tai HH, Dubois R, Carbone DP, Johnson DH. Inhibition of Epidermal Growth Factor Receptor Signaling Elevates 15-Hydroxyprostaglandin Dehydrogenase in Non-Small-Cell Lung Cancer. Cancer Res. 2007 Jun 15;67(12):5587-5593. 4. Niesen FH, Berglund H, Vedadi M: The use of differential scanning fluorimetry to detect ligand interactions that promote protein stability. Nature protocols 2007; 2:2212-2221 NIH Chemical Genomics Center [NCGC] Structural Genomics Consortium [SGC]
15-hydroxyprostaglandin dehydrogenase [NAD(+)] (Homo sapiens), sequence (P15428 whole entry, looked up): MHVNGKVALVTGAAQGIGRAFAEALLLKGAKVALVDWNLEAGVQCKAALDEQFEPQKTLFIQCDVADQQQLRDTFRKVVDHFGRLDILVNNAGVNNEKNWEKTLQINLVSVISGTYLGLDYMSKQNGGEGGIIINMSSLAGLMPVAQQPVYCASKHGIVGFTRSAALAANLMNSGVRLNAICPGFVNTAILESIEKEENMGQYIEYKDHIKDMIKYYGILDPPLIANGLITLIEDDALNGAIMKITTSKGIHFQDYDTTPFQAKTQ
HPGD was diluted to a final assay concentration of 1 uM in 100 mM Tris buffer, pH 8.0, containing 0.01% Tween-20 and 1:1000 SYPRO orange dye. The final assay volume is 10 ul, with or without 200 uM of either NAD+ or NADH. Compounds were added 1:5 from appropriate stock solutions in 10% (v/v) DMSO to comprise either 50 or 250 uM final concentrations. Heat denaturation curves were recorded using a RT-PCR instrument (Mx3005p, Agilent) applying a temperature gradient of 2 degree C/min. Analysis of the data was performed using DSF Analysis vers. 2.5 (ftp://ftp.sgc.ox.ac.uk/pub/biophysics) and Prism 5.0 (GraphPad Software, Inc.)
As for `O=c1[nH]c(SCc2ccccc2Cl)nc2c1CCC2`, the thermal shift (delta Tm) was 9.2 C (active).
Regarding `Cc1ccc(-c2n[nH]c(=S)n2/N=C/C=C\c2ccccc2[N+](=O)[O-])cc1`, the thermal shift (delta Tm) was 4.5 C (active).
Turning to `O=C(c1ccc(COc2ccccc2Br)cc1)N1CCCCC1`, the thermal shift (delta Tm) was 7.1 C (active).
Same read-out and setting: as for `CC1CCCN(C(=O)c2ccc(COc3ccccc3Br)cc2)C1` (stereo not given), the figure is 3.8 C (active); as for `CCN(CC)C(=O)c1sc2nc(-c3cccs3)cc(-c3ccc(Cl)cc3)c2c1N`, 0.9 C (inactive); as for `COc1ccc2cc(C(=O)N3CCCCCC3)sc(=O)c2c1OC`, 3.2 C (active).
For `Fc1ccccc1CSc1nc2ncc(Br)cc2[nH]1`, the thermal shift (delta Tm) was 7.6 C (active).
Still for that read-out and setting: with `O=C(CSc1nc(-c2ccccc2)nn1C(=O)c1ccccc1)Nc1cccc([N+](=O)[O-])c1` the figure was 4 C (active); with `COc1ccc(OC)c(C(=O)c2ccc(C(=O)N3CCCCC3)cc2)c1`, 3 C (active).
Still for that read-out and setting: as for `O=C(CCc1ccc(Oc2cc([N+](=O)[O-])cc([N+](=O)[O-])c2)cc1)N1CCCCC1`, the figure is 3.1 C (active); as for `COCCNC(=O)C1CCC(Cn2c(=S)[nH]c3ccccc3c2=O)CC1` (stereo not given), 3.7 C (active); as for `Cc1cc(-c2nnc3n2CCCCC3)c(C)n1-c1ccccc1`, 5 C (active).
`COCCNC(=O)c1nc2c(nnn2Cc2cc(C)ccc2C)c(=O)[nH]1`: the thermal shift (delta Tm) is 8.9 C (active).
As for `O=C(c1ccc2c(c1)OCO2)N1CCc2ccccc2C1`, the thermal shift (delta Tm) was 3.3 C (active).
For the molecule `O=C(c1ccc2c(c1)OCCO2)N1CCCCC1`, the thermal shift (delta Tm) was 3.5 C (active).
On the same count and under the same terms, with `COc1ccc(-c2cc(C(F)(F)F)n3nc(C(=O)N4CCCCC4)cc3n2)cc1OC` the figure was 3.9 C (active); with `Cc1cccc(-n2cnc3cc(C(=O)N4CCCCC4)ccc32)c1`, 7.3 C (active); with `Cc1ccccc1CSc1nc2ccccc2c(=O)[nH]1`, 6.1 C (active).
Turning to `O=C(c1ccc(N2C(=O)C3CC=C(Cl)CC3C2=O)cc1)N1CCCCC1` (stereo not given), the thermal shift (delta Tm) was 3 C (active).
Still for that read-out and setting: with `O=C(C1CCC(Cn2c(=S)[nH]c3ccccc3c2=O)CC1)N1CCOCC1` (stereo not given) the figure was 6 C (active).

The test is the same for the next values; noted with them: Recombinant HPGD thermal shift, SYPRO orange DSF, measured here: delta Tm with NADH cofactor, at 250 µM, stronger effect = higher value.
`O=c1[nH]c(SCc2ccccc2Cl)nc2c1CCC2`: the thermal shift (delta Tm) came to 1.6 C.
Regarding `Cc1ccc(-c2n[nH]c(=S)n2/N=C/C=C\c2ccccc2[N+](=O)[O-])cc1`, the thermal shift (delta Tm) was 0.2 C.
Consider `O=C(c1ccc(COc2ccccc2Br)cc1)N1CCCCC1`, for which the thermal shift (delta Tm) stood at 10.6 C.
Turning to `CC1CCCN(C(=O)c2ccc(COc3ccccc3Br)cc2)C1` (stereo not given), the thermal shift (delta Tm) was determined as 10.6 C.
In the case of `CCN(CC)C(=O)c1sc2nc(-c3cccs3)cc(-c3ccc(Cl)cc3)c2c1N`, the thermal shift (delta Tm) was found to be 2.9 C.
On the same count and under the same terms, as for `COc1ccc2cc(C(=O)N3CCCCCC3)sc(=O)c2c1OC`, the figure is 7.8 C.
Same read-out and setting: with `Fc1ccccc1CSc1nc2ncc(Br)cc2[nH]1` the figure was 1.5 C; with `O=C(CSc1nc(-c2ccccc2)nn1C(=O)c1ccccc1)Nc1cccc([N+](=O)[O-])c1`, -7.6 C; with `COc1ccc(OC)c(C(=O)c2ccc(C(=O)N3CCCCC3)cc2)c1`, 6.6 C.
Same read-out and setting: as for `O=C(CCc1ccc(Oc2cc([N+](=O)[O-])cc([N+](=O)[O-])c2)cc1)N1CCCCC1`, the figure is 7.9 C.
In the case of `COCCNC(=O)C1CCC(Cn2c(=S)[nH]c3ccccc3c2=O)CC1` (stereo not given), the thermal shift (delta Tm) amounted to 4.7 C.
In the case of `Cc1cc(-c2nnc3n2CCCCC3)c(C)n1-c1ccccc1`, the thermal shift (delta Tm) came out at 10.5 C.
For `COCCNC(=O)c1nc2c(nnn2Cc2cc(C)ccc2C)c(=O)[nH]1`, the thermal shift (delta Tm) stood at 6.6 C.
Same read-out and setting: with `O=C(c1ccc2c(c1)OCO2)N1CCc2ccccc2C1` the figure was 4.4 C.
Same read-out and setting: as for `O=C(c1ccc2c(c1)OCCO2)N1CCCCC1`, the figure is 7.8 C.
On the same count and under the same terms, as for `COc1ccc(-c2cc(C(F)(F)F)n3nc(C(=O)N4CCCCC4)cc3n2)cc1OC`, the figure is 9.6 C; as for `Cc1cccc(-n2cnc3cc(C(=O)N4CCCCC4)ccc32)c1`, 13.5 C; as for `Cc1ccccc1CSc1nc2ccccc2c(=O)[nH]1`, 0.4 C.
On to `O=C(c1ccc(N2C(=O)C3CC=C(Cl)CC3C2=O)cc1)N1CCCCC1` (stereo not given), for which the thermal shift (delta Tm) is 6.1 C.
Regarding `O=C(C1CCC(Cn2c(=S)[nH]c3ccccc3c2=O)CC1)N1CCOCC1` (stereo not given), the thermal shift (delta Tm) stood at 3.9 C.
